Paper PMC5540273 (PLoS ONE, 2017)
Where “and” joins values, the source holds several entries; their conditions need not be identical. Identical values can stand only once. Like-named read-outs stand apart in the source and are kept apart here.

What was measured:
Details in all cases: concentration: 1 μM, replicates: in singlicate, n = 1
DAPK1 = test system: DAPK1
DAPK2 = test system: DAPK2
DAPK3 = test system: DAPK3
DCAMKL1 = test system: T1, DCAMKL1
T1 construct: gene DCLK1

DCAMKL2 = test system: T2, DCAMKL2
T2 construct: gene DCLK2

DCAMKL3 = test system: T3, DCAMKL3
T3 construct: gene DCLK3

DDR1 = test system: DDR1
DDR2 = test system: DDR2
DLK = test system: T4, DLK
T4 construct: gene MAP3K12

DMPK2 = test system: T5, DMPK2
T5 construct: gene CDC42BPG
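Note: KINOMEscan kinase panel screen.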

Row | Structure (SMILES) | %Inh (DAPK1) [%] | %Inh (DAPK2) [%] | %Inh (DAPK3) [%] | %Inh (DCAMKL1) [%] | %Inh (DCAMKL2) [%] | %Inh (DCAMKL3) [%] | %Inh (DDR1) [%] | %Inh (DDR2) [%] | %Inh (DLK) [%] | %Inh (DMPK2) [%] | %Inh (DAPK1; 1 µM) | %Inh (DAPK2; 1 µM) | %Inh (DAPK3; 1 µM) | %Inh (DCAMKL1; 1 µM) | %Inh (DCAMKL2; 1 µM) | %Inh (DCAMKL3; 1 µM) | %Inh (DDR2; 1 µM) | %Inh (DLK; 1 µM) | %Inh (DMPK2; 1 µM) | %Inh (DDR1; 1 µM)
1 | COc1ccc(COc2cc(-n3cnc4ccccc43)sc2C(N)=O)cc1 [GSK1024304] | 3 | 10 | 8 | 0 | 8 | 0 | 0 | 0 | 25 | 7 | – | – | – | – | – | – | – | – | – | –
2 | NCCNS(=O)(=O)c1ccc(-c2ccnc3[nH]ccc23)cc1 [GSK977617] | – | – | – | – | – | – | 0 | – | – | – | 94% and 90.7% | 91.4% and 86% | 98.5% and 97.6% | 50% and 52% | 34% and 28% | 58% and 39% | 12% and 8% | 48% and 40% | 78% and 71% | –
3 | Cn1ccc2ncnc(Oc3ccc(NC(=O)Nc4ccncc4)c(Cl)c3)c21 | 0 | 0 | 0 | 13 | 0 | 0 | 35 | 34 | 0 | 0 | – | – | – | – | – | – | – | – | – | –
4 | O=C1Cc2cc(Nc3nc(NCc4cccc(S(=O)(=O)C(F)(F)F)c4)ncc3C(F)(F)F)ccc2N1 | 0 | 0 | 0 | 15 | 0 | 12 | 0 | 11 | 33 | 19 | – | – | – | – | – | – | – | – | – | –
5 | N#Cc1c(N2CCOCC2)sc(-c2ccn[nH]2)c1-c1ccc(Cl)cc1 | 3 | 0 | 0 | 7 | 11 | 0 | 15 | 6 | 19 | 2 | – | – | – | – | – | – | – | – | – | –
6 | Cc1cccc(Cn2ccn3c(=O)cc(N4CCOCC4)nc23)c1 [GSK2297542] | 9 | 5 | 0 | 21 | 14 | 28 | 0 | 6 | 49 | 16 | – | – | – | – | – | – | – | – | – | –
7 | COc1cc(Nc2nccc(N3CCC(NC(=O)c4cccc(NC(C)=O)c4)C3)n2)cc(OC)c1OC (stereo not drawn) [GSK1379754] | 0 | 8 | 19 | 8 | 21 | 0 | 0 | 4 | 62 | 0 | – | – | – | – | – | – | – | – | – | –
8 | Nc1nccc(-c2c(-c3ccc(F)cc3)ncn2C2CCN(CC(F)(F)F)CC2)n1 [SB-236560] | 20 | 0 | 0 | 0 | 0 | 18 | 90.8 | 76 | 17 | 12 | – | – | – | – | – | – | – | – | – | –
9 | COc1ccc(CNC(=O)NC2CCN(c3ccnc(Nc4ccc(OC)cc4)n3)C2)cc1 (stereo not drawn) [GSK1379727] | 0 | 0 | 20 | 11 | 0 | 5 | 0 | 20 | 50 | 0 | – | – | – | – | – | – | – | – | – | –
10 | CSc1ccc(-c2cc3ncnc(SCC(=O)O)c3s2)cc1 | 12 | 0 | 0 | 0 | 15 | 8 | 0 | 8 | 44 | 0 | – | – | – | – | – | – | – | – | – | –
11 | CCc1nc(-c2cccc(C)c2)c(-c2ccnc(NCc3ccccc3)c2)s1 | 2 | 10 | 0 | 10 | 8 | 0 | 14 | 18 | 0 | 5 | – | – | – | – | – | – | – | – | – | –
12 | Cl.Cl.Cl.Fc1ccc(-c2ncn(C3CCNCC3)c2-c2ccnc(Nc3ccccc3)n2)cc1 [SB-238039] | – | 0 | – | – | – | – | – | – | – | – | 0% and 24% | – | 18% and 0% | 18% and 12% | 22% and 33% | 8% and 75% | 87% and 63% | 29% and 7% | 99.9% and 99.8% | 87% and 84%
13 | CN(C(=O)c1ccc(-c2cc(-c3c[nH]nc3-c3ccccn3)ccn2)cc1)C1CCOCC1 [GW810083] | 11 | 2 | 0 | 0 | 0 | 19 | 0 | 36 | 14 | 0 | – | – | – | – | – | – | – | – | – | –
14 | COc1cc2c(cc1OC[C@@H](O)CO)ncc1c3ccc(C#N)cc3[nH]c21 | 6 | 6 | 13 | 0 | 0 | 34 | 0 | 0 | 65 | 0 | – | – | – | – | – | – | – | – | – | –
15 | O=C1NC(=O)C(N2CCc3ccccc32)=C1c1cccc(Cl)c1 [SB-408010] | 5 | 0 | 0 | 0 | 21 | 21 | 0 | 0 | 0 | 0 | – | – | – | – | – | – | – | – | – | –
